HCV inhibitor: inhibitors of hepatitis C virus infection. Huh7.5.1 HCVcc-Cre infection, luciferase reporter, 44 h. AID 651820. 340,000 compounds, 3.4% hits. Potency, µM (highest dose often 41.8 µM), without a hit: at the highest dose activity change, negative = inhibition, hits mostly inhibitors; also: potency is read from the fitted curve at half-maximal effect
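Antiviral activity was scored by luciferase reporter output from cells infected with HCVcc-Cre (~0.5 moi) in presence of compound, 44 h infection period, cells seeded 1,000/well 4 h prior.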
FMDV inh: blocks foot and mouth disease virus; Potency, µM (doses to about 57.9 µM), for inactives: at the highest dose activity change, negative = inhibition, most hits filed as inhibitors; AID 1159524; FMDV antiviral cell-based qHTS; 410,000 compounds, 1.2% hits; calls by dose curve; tested in HEK293T cells; also: read-out not given here; potency is read from the fitted curve at half-maximal effect; nearly all actives have a fitted effect of over 45% in size
AmpC inh detg: blocks E. coli AmpC beta-lactamase in detergent assay | P00811 | AmpC hydrolysis of nitrocefin, absorbance 480 nm, 0.01% Triton | Potency, µM (top dose mostly 114 µM), inactives show top-dose activity change, negative = inhibition, most hits filed as inhibitors | 370,000 compounds, 0.041% hits;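 also: potency is read from the fitted curve at half-maximal effect; 0% = no-compound wells and -100% = no-enzyme wells; nearly all actives have a fitted effect of over 25% in size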
Target sequence (P00811 whole entry, looked up): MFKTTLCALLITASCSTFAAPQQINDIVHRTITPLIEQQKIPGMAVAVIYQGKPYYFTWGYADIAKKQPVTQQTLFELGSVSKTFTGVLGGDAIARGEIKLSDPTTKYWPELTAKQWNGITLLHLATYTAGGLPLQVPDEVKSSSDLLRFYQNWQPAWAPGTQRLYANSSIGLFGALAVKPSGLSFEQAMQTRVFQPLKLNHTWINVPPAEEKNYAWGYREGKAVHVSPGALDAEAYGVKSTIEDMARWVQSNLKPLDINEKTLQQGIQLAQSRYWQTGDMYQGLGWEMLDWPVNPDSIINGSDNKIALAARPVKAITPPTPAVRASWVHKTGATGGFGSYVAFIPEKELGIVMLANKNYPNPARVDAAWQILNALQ
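20 mM phosphate pH 7.0 + 0.01% (detergent screen) or 0.0001% Triton X-100; 5.3 nM AmpC reagent; cpd preinc 15 min RT; nitrocefin (800 uM stock) to start; A480 q20 s × 4 min; Activity was normalised to no-enzyme and no-compound control wells.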
HCMV antiviral: inhibitors of human cytomegalovirus; HFF cells, HCMV-luciferase reporter, 72 h; active compounds read low; activity change, negative = inhibition, % at 57.5 µM; 410,000 compounds, 4.5% hits; in the data active = activity change below about -60%; inconclusive = no clear call, values can overlap the other calls; inactive = above about -39%
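HFF cells seeded 16 h at 37C, treated with compounds, infected with luciferase-reporter HCMV at MOI 1 PFU/cell; luciferase read at 72 h post infection, normalized to buffer-only and Salinomycin controls.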
AmpC inh no detg: AmpC beta-lactamase inhibition without detergent; P00811; AmpC nitrocefin hydrolysis, absorbance 480 nm, 0.0001% Triton; Potency, µM (series often up to 57.1 µM), inactives show at the highest dose activity change, negative = inhibition, most hits filed as inhibitors; 330,000 compounds, 0.52% hits; AID 485341;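 also: potency is read from the fitted curve at half-maximal effect; plate controls were no compound for no effect and no enzyme for full effect; nearly all actives have a fitted effect of over 20% in size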
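20 mM phosphate pH 7.0 + 0.01% (detergent screen) or 0.0001% Triton X-100; 5.3 nM AmpC reagent; cpd preinc 15 min RT; nitrocefin (800 uM stock) to start; A480 q20 s × 4 min; Activity was normalised to no-enzyme and no-compound control wells.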
* marks the source's active call; other numbers are inactive results; ? = inconclusive; / = no result shown; ! = a repeat was not active. An excerpt weighted towards active compounds, which were near 7.3% of everything screened. Unless noted, calls follow the shape of the dose curve; as a rule, active = well fitted curve in the direction sought with a large enough effect; inconclusive = small, poorly fitted or top-dose-only effect, or another doubt; inactive = no such curve, though single readings can be large; an effect the other way counts as inactive or inconclusive. Unless noted, % is scaled to controls: 0 for no effect and ±100 for the full control effect.

SMILES | HCV inhibitor | FMDV inh | AmpC inh detg | HCMV antiviral | AmpC inh no detg
Cc1ccccc1C(=O)N1CCC(C(=O)Nc2ccc(S(=O)(=O)N3CCCCC3)cc2)CC1 | 13µM* | ? | 3% | -9 | 111%
COc1cc(OC)cc(-c2cc3nc(C)c(CCC(=O)Nc4ccc(F)c(Cl)c4)c(C)n3n2)c1 | / | 32µM* | 15% | -62* | /
CCC(=NC(C)c1ccccc1)c1c(O)n(C)c(=O)n(C)c1=O (stereo unspecified) | 5.6µM* | 13µM* | ? | ? | 86%
O=C(CSc1ncnc2sc3c(c12)CCCC3)N1CCC(c2noc3ccc(F)cc23)CC1 | 11µM*! | 3% | -16% | 11 | -15%
COc1ccc(-c2sc3ccccc3c2/C=C/c2ccncc2)cc1 | 7.1µM* | -25% | / | 26 | 41%
COc1cc(=O)n2c(c1C(=O)N(C)Cc1ccsc1)CCN(Cc1c(C)nc3sccn13)CC2 | / | -9% | / | / | /
CC(=O)c1cn(CC(=O)NCCc2c[nH]c3ccccc23)c2ccccc12 | 10µM* | ? | ? | -38 | 3%
CCN(CC)S(=O)(=O)c1cc(C(=O)Nc2cccnc2)ccc1Cl | ? | ? | 5% | -21 | -2%
CCOc1ccc2nc(N3CCCC3C(=O)N3CCC(c4nc5ccccc5o4)CC3)nc(C)c2c1 (stereo unspecified) | / | -6% | / | / | /
O=C(CCC(=O)N1CCOCC1)NCCc1ccccc1 | -1% | 41% | 3% | 47 | 2%
CCOc1ccc(C(=O)C(CN2CCOCC2)c2ccccc2)cc1 (stereo unspecified) | ? | ? | ? | -99* | 49%
CCc1nc(C)c(C(=O)N2CCCC(C(=O)Nc3cccc(-c4cccc(C)c4)c3)C2)o1 (stereo unspecified) | 11µM* | 4% | -6% | 8 | 221%
Cc1ccc2nc(-c3ccc(NC(=O)CCS(=O)(=O)c4ccccc4)cc3)sc2c1 | ? | ? | -5% | -71* | 2%
Cc1ccccc1-n1c(SCc2ccc(Cl)cc2)nc2[nH]ncc2c1=O | / | ? | 7% | -20 | /
C=C1N(S(=O)(=O)C(F)(F)F)CC[C@@]12c1ccccc1N(C)[C@@H]2c1cn(C)c2ccccc12 | / | / | / | 6 | /
O=C(NNC(=O)c1ccc([N+](=O)[O-])o1)c1ccccc1 | ? | -14% | -7% | -92* | -2%
CCCc1cc(C(=O)Nc2ccccc2SC)no1 | -2% | 50% | 6% | -8 | 40µM*
CCOC(=O)[C@]12Cc3ccccc3[C@H]1N(C)C(=O)c1cc(OC)ccc12 | / | ? | / | -97* | /
Clc1ccc(NCc2nnc3n2CCCCC3)cc1 | 6% | -15% | -7% | -99* | -19%
COc1ccc(Nc2c(-c3ccc(F)cc3)nc3nc(C)cc(C)n23)cc1 | / | -7% | / | -67* | /
CCOc1ccc(NC(=O)COc2cccc3cccnc23)cc1S(=O)(=O)N1CCCC1 | / | -10% | / | -11 | /
Cc1cc(OCc2cc(C(=O)NC(C)c3cnn(C)c3)no2)cc(C)c1Cl (stereo unspecified) | / | 32% | / | 75 | /
COc1cc2c(cc1OC)-c1c(OC)c(OC)cc3c1C(C2)N(C)CC3 (stereo unspecified) | -32% | -14% | ? | 28 | 12%
O=C(Nc1ncccc1O)c1cccc(S(=O)(=O)N2CCN(c3ccc(F)cc3)CC2)c1 | -10% | -20% | 5% | -5 | -11%
COc1ccc(-n2cc(C(=O)O)c3ccccc3c2=O)cc1 | 2% | 7% | 7% | -1 | -18%
SMILES | HCV inhibitor | FMDV inh | AmpC inh detg | HCMV antiviral | AmpC inh no detg
CCC1(c2ccccc2)NC(=O)N(CC(=O)Nc2cc(S(=O)(=O)N3CCCCC3)ccc2OC(C)C)C1=O (stereo unspecified) | 10µM* | -2% | 10% | -10 | 4%
COC(=O)[C@]12CCCCC=C1N(Cc1ccccc1)C(=O)[C@H](CC(=O)N1CCCCC1)C2 | / | -16% | / | -9 | /
Cn1c(=O)c2c(nc(Br)n2Cc2ccc3ccccc3c2)n(C)c1=O | ? | 14µM* | ? | -14 | 45%
CCCNC(=O)c1ccccc1NS(=O)(=O)c1ccc(OC)c(OC)c1 | 20% | 21% | -14% | -4 | 10%
CCn1nc([N+](=O)[O-])c(C(C#N)c2nc3cc(C(F)(F)F)ccc3s2)c(Cl)c1=O (stereo unspecified) | 11µM* | 2µM* | ? | ? | -20%
O=C(c1ccc(CN2CCOCC2)cc1)N1CCN(c2cccc(Cl)c2)CC1 | -5% | ? | 2% | -33 | 162%
FC(F)(F)c1cccc(-c2cc3c(Nc4ccncc4)nccc3[nH]2)c1 | / | / | / | -15 | /
COc1nc(N)nc2nc[nH]c12 | -7% | 0% | -7% | 20 | -20%
COc1ccc(-c2nsc3c(N4CCN(C(=O)c5ccco5)CC4)ncnc23)cc1 | 4% | ? | 1% | -14 | -8%
Cc1cc2c(n1-c1ccc(C(=O)NCc3cccc(Br)c3)cc1)CCC(C)C2 (stereo unspecified) | / | 19% | -6% | ? | /
Nc1ncnc2c1[nH]c(=O)n2C1OC(CO)C(O)C1O (stereo unspecified) | / | -3% | / | / | /
Oc1cccc(/C=C/c2ccc3cccc(O)c3n2)c1 | ? | -51% | -2% | 45 | -51%
O=C(NCC(=O)N1CCN(Cc2ccccc2)CC1)c1ccc(Cl)cc1 | ? | ? | ? | -62* | 16%
COc1ccc(NC(=O)C[C@H]2C(=O)N(CCc3ccccc3)C[C@@H]2c2ccc(OC)cc2)cc1 | / | 15% | / | 10 | /
CC1=C(C(=O)OCC2CCCO2)C(c2ccc(C)o2)C2=C(CC(c3ccc(F)cc3)CC2=O)N1 (stereo unspecified) | 8.9µM* | 5% | ? | / | 90%
CCOC(=O)c1c(C)[nH]c(C(=O)COC(=O)/C=C/c2ccc(OC(F)F)cc2)c1C | 2% | -9% | 0% | -4 | -24%
COc1ccc(/C=C2\SC(=O)N(CCNC(=O)C3=COCCO3)C2=O)cc1 | ? | 38% | ? | 26 | -13%
CCCCn1c(SCC(=O)/C(C#N)=C(\C)N)nc2ccccc2c1=O | ? | -21% | 0% | -73* | -9%
CC(C)CN(Cc1cc(=O)oc2cc(-c3ccccc3)c(O)cc12)CC(C)C | 14µM* | -13% | -3% | -33 | -44%
COc1ccccc1N(C)S(=O)(=O)c1ccc(C(=O)Nc2nc(C)c(C(C)=O)s2)cc1 | 2% | ? | 4% | -1 | -20%
CC(C)(C)c1ccc(Cn2c(=O)cnc3ccccc32)cc1 | ? | 13µM* | 10% | -81* | 27%
O=C(Nc1c(-c2ccccc2)nc2ccccn12)c1ccccc1 | -9% | -13% | -10% | 15 | 14%
CCOc1cc(/C=C2\COc3ccccc3C2=O)cc(Br)c1OCC(=O)N(C)C | ? | 10µM* | -2% | -39 | 193%
Cc1cc(Cl)nc(-c2ccccc2)n1 | 11% | -17% | 9% | ? | -11%
CCC(=NCCOc1ccc(Cl)cc1)c1c(O)n(C)c(=O)n(C)c1=O | 14% | 25µM* | -4% | ? | 101%
O=S(=O)(NC1c2cccc3cccc(c23)C1Sc1ncccn1)c1ccc(Cl)cc1 (stereo unspecified) | ? | -20% | -3% | -72* | -43%
